Experimental data from article PMC5700166.

Experiments:
Test in all cases: protein-binding microarray (PBM); PBM: ~300 nM protein, 6 mM HEPES pH 7.8, 80 mM KCl, 0.5 mM EDTA, 0.5 mM EGTA, 6% glycerol, 35 ng/ul poly-dIdC, 1% milk, 1 h, room temperature; Ap Aiptasia and Nv Nematostella (sea anemones) / Co Capsaspora / Aq Amphimedon (sponge) / Dm Drosophila / Hu human; RHD is the Rel homology domain; high values mean tight binding
Conditions in all cases: dsDNA, one strand shown
GST-Ap-NF-kB RHD = biological target: T1, GST-Ap-NF-kB RHD (Exaiptasia pallida (Aiptasia), UniProt A0A913YAJ5 2-422)
T1 sequence: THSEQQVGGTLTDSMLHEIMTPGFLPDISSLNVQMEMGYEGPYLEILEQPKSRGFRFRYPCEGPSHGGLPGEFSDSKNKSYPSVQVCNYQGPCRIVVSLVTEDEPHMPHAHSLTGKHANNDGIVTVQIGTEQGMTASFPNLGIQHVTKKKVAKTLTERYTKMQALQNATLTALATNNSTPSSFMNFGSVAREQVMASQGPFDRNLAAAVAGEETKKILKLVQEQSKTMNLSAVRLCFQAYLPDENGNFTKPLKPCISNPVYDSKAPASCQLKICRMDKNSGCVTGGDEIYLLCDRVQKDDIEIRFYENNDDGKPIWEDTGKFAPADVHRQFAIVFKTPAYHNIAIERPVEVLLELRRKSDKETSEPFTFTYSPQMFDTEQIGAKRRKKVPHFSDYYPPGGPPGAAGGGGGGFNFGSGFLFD

[1] = biological target: T2, GST-Nv-NF-kB (Cys allele) (Nematostella vectensis, UniProt E5G601 2-411)
T2 sequence: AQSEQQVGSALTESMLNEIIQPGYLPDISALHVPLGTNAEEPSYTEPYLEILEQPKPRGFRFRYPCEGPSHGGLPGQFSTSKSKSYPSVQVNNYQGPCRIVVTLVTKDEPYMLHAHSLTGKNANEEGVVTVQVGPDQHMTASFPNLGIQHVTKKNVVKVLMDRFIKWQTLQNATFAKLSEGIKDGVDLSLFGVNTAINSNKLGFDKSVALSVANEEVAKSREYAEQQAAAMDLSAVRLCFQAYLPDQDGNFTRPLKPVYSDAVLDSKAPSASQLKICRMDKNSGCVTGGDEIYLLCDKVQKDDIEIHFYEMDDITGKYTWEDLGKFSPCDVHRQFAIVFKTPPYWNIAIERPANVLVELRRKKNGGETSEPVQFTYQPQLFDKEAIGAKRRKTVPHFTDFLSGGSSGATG

GST-Co-NF-kB = biological target: T3, GST-Co-NF-kB (Capsaspora owczarzaki, UniProt F1ARL5 200-546)
T3 sequence: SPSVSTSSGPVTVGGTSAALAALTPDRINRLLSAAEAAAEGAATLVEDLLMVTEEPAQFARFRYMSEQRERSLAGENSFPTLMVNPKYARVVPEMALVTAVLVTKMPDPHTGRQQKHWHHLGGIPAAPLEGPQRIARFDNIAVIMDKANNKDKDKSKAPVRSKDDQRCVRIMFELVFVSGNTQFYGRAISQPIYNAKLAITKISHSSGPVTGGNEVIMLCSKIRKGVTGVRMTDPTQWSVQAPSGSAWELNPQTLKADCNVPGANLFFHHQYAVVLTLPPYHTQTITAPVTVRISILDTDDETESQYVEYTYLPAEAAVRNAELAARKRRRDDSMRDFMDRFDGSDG

GST-Dm-Relish = biological target: T4, GST-Dm-Relish (Drosophila melanogaster, UniProt Q94527 99-473)
T4 sequence: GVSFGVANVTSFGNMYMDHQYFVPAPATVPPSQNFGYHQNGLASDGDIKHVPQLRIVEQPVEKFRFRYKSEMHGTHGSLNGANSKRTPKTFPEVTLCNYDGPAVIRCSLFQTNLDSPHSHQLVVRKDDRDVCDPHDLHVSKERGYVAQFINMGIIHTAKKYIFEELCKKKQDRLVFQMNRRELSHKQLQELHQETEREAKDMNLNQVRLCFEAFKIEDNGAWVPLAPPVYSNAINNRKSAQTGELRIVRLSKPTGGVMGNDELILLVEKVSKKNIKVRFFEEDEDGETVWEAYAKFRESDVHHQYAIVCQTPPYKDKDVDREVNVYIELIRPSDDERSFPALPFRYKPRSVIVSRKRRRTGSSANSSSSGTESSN

GST-Aq-NF-kB = biological target: T5, GST-Aq-NF-kB (Amphimedon queenslandica, UniProt A9Y5G7 2-389)
T5 sequence: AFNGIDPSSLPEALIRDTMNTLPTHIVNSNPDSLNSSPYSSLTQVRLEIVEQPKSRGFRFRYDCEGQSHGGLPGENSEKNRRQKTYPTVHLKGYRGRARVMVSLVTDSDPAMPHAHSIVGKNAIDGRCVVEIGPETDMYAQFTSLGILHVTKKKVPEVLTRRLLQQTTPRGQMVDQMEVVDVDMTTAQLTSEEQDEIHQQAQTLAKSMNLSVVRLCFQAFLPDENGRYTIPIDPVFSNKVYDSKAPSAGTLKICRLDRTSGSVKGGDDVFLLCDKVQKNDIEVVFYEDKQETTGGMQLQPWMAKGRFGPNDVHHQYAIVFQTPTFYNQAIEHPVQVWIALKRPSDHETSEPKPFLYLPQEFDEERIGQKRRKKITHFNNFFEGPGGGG

Sequence | binding signal (GST-Ap-NF-kB RHD) | binding signal [1] | binding signal (GST-Co-NF-kB) | binding signal (GST-Dm-Relish) | binding signal (GST-Aq-NF-kB)
CCGATTAACATCAGGAGAACCCCTGATGTTAATCGGGTCTTGATTCGCTTGACGCTGCTG | 4 z-score | 3.59 z-score | 1.26 z-score | 3.65 z-score | 5.68 z-score
CCGATTAACATCAGGAACTACCCTGATGTTAATCGGGTCTTGATTCGCTTGACGCTGCTG | 2.97 z-score | 2.75 z-score | 1.33 z-score | 3.64 z-score | 5.04 z-score
CCGATTAACATCAGGGAACTCCATGATGTTAATCGGGTCTTGATTCGCTTGACGCTGCTG | 2.66 z-score | 2.2 z-score | 1.5 z-score | 6.21 z-score | 3.71 z-score
CCGATTAACATCAAATATACCCATGATGTTAATCGGGTCTTGATTCGCTTGACGCTGCTG | 2.13 z-score | 2.41 z-score | 1.8 z-score | 2.31 z-score | 2.52 z-score
CCGATTAACATCAAGTGTTTCCCTGATGTTAATCGGGTCTTGATTCGCTTGACGCTGCTG | 2.2 z-score | 3.22 z-score | 3.78 z-score | 4.7 z-score | 3.79 z-score
CCGATTAACATCACACACCCCCCTGATGTTAATCGGGTCTTGATTCGCTTGACGCTGCTG | 4.13 z-score | 3.15 z-score | 3.85 z-score | 3.82 z-score | 3.48 z-score
CCGATTAACATCAGGGACAACCCTGATGTTAATCGGGTCTTGATTCGCTTGACGCTGCTG | 3.42 z-score | 4.16 z-score | 1.06 z-score | 3.09 z-score | 5.59 z-score
CCGATTAACATCAGAATTCCCACTGATGTTAATCGGGTCTTGATTCGCTTGACGCTGCTG | 2.58 z-score | 4.12 z-score | 2.92 z-score | 4.09 z-score | 3.19 z-score
CCGATTAACATCAGGGAGCTCCCTGATGTTAATCGGGTCTTGATTCGCTTGACGCTGCTG | 4.49 z-score | 3.24 z-score | 1.46 z-score | 3.76 z-score | 6.36 z-score
CCGATTAACATCAGATACCCCCCTGATGTTAATCGGGTCTTGATTCGCTTGACGCTGCTG | 6.55 z-score | 4.3 z-score | 4.8 z-score | 3.94 z-score | 4.46 z-score
